# Reference: PubChem BioAssay AID2314 (National Center for Advancing Translational Sciences (NCATS), 2010)
# Hit rate of the full screen: of about 300,000 compounds, about 37,000 (12%) were called active. This excerpt belongs to a sample that is enriched for actives. A number with no mark means an inactive call. Cut-off read from the data, not from the text of the source: active = max response mostly above about 13% (no sharp cut-off); inactive = mostly below about 14%.
# Test: Cycloheximide Counterscreen for Small Molecule Inhibitors of Shiga Toxin; note: read at 38.3 µM for the half of the compounds with a filed dose; 0% is about no effect
# Settings: cell reporter, cycloheximide protein synthesis inhibition counterscreen; active compounds read high
row,SMILES,max response
1,Cc1ccccc1NC(=O)CSc1ccc2nnc(-c3ccccn3)n2n1,-1.54%
2,CCCCN(CC)C(=O)c1ccccc1Oc1ccccc1,-1.52%
3,C#CC(C)(C)NC(=O)c1cnc(-c2ccccc2)nc1-c1ccccc1,1.23%
4,CCCCNC(=O)C1(O)c2ccccc2NC(=O)N1c1ccc(Cl)cc1 (stereo not drawn),7.78%
5,CN(C(=O)COC(=O)CNC(=O)C12CC3CC(CC(C3)C1)C2)c1ccccc1,1.16%
6,c1ccc2[nH]c(-c3nc4ccccc4[nH]3)nc2c1,33.9% (active)
7,CCOc1ccc(C(CCc2ccccc2)NC(=O)c2ccc(OC)c(OC)c2)cc1OCC (stereo not drawn),7.29%
8,CCCCNS(=O)(=O)c1ccc2nc(SCC(=O)Nc3cc(C)cc(C)c3)[nH]c2c1,-6.32%
9,CCCCn1nc(C(=O)Nc2ccc(S(=O)(=O)Nc3ncccn3)cc2)c2ccccc2c1=O,-8.36%
10,COc1ccc2c(c1)CCC/C2=N\OC(=O)c1ccccc1F,33%
11,CCc1ccccc1NC(=O)CN(c1ccc(OC)cc1OC)S(=O)(=O)c1ccccc1[N+](=O)[O-],10.7%
12,COc1ccc(C(CC(=O)Nc2ccc(C)cc2)NC(=O)C(F)(F)F)cc1 (stereo not drawn),12.7% (active)
13,O=C1CCC(C(=O)N2CCN(c3ccccc3Cl)CC2)CN1CC1CCCCC1 (stereo not drawn),9.87%
14,O=C(CN1C(=O)c2ccccc2C1=O)NCc1ccc(C(=O)O)cc1,-4.14%
15,CCCCSc1nnc(-c2ccc(NC(=O)CC)cc2)n1C,-3.61%
16,O=C(N/C(=C/c1ccc(Cl)cc1)C(=O)N1CCCCC1)c1ccco1,-0.943%
17,COc1ccc(CN(C)C(C)C(=O)NC2CCCc3ccccc32)cc1 (stereo not drawn),4.63%
18,COc1ccc(/C=C/C(=O)N2CCCC2)cc1OC,5.12%
19,O=C(COc1ccc([N+](=O)[O-])cc1)Nc1cccc(C(=O)Nc2ccccc2C(=O)O)c1,-6.64%
20,COc1ccc(NC(=O)CNC(=O)Cc2ccccc2)cc1OC,-3.3%
21,N[C@@H](Cc1c[nH]c2ccccc12)c1nnc(SCc2c(F)cccc2Cl)o1,-4%
22,Cc1nc([N+](=O)[O-])nn1C12CC3CC(CC(Br)(C3)C1)C2,15.4%
23,CC1CCN(S(=O)(=O)c2ccc3[nH]c(=O)ccc3c2)CC1,0.735%
24,Cn1c(=O)c2c(SCC(=O)NCC3CCCO3)nc(CC(C)(C)C)nc2n(C)c1=O (stereo not drawn),0.724%

row,SMILES,max response
1,COc1nc(-c2ccc(Cl)cc2)ccc1-c1noc(-c2cccs2)n1,-1.17%
2,Cc1cc(Br)ccc1NC(=S)NC1CCCC1,30.4% (active)
3,O=C(Nc1ccc(Br)c2cccnc12)c1ccc(Cn2cc([N+](=O)[O-])cn2)o1,-3.97%
4,CCN(CC)CCNC(=O)c1ccc(NS(=O)(=O)c2ccc3c(c2)OCCO3)cc1,2.7%
5,CC(CC(=O)N1CCN(c2ccccc2)CC1)S(=O)(=O)c1ccc2c(c1)NC(=O)CS2 (stereo not drawn),1.2%
6,Cc1ccccc1N1CC(C(=O)Nc2ccc3c(c2)OCO3)CC1=O (stereo not drawn),15.7%
7,O=[N+]([O-])c1cccc(/C([O-])=C(/C(=S)Nc2ccccc2F)[n+]2ccccc2)c1,44.3% (active)
8,Cc1ccc(CSc2nsc(C)c2C#N)cc1,22% (active)
9,Cn1c(SCC(=O)N2CCOCC2)nnc1-c1ccc(NC(=O)c2ccccc2F)cc1,-4.11%
10,Oc1c(Br)cccc1/C=N/Nc1c(F)c(F)c(F)c(F)c1F,6.05%
11,CCC(=O)c1c[nH]c(C(=O)NCC2CCCO2)c1 (stereo not drawn),-0.953%
12,Cc1cccc(C2c3[nH]c4ccccc4c3CCN2C(=O)c2cc(-c3cccn3C)n[nH]2)n1 (stereo not drawn),-3.03%
13,Cc1csc(NC(=O)CSc2nc(=O)cc(N)n2-c2ccc(F)cc2)n1,16.3%
14,COc1ccc(NS(=O)(=O)c2ccc(F)cc2F)cn1,-4.72%
15,COc1cccc(Nc2nc(N)c([N+](=O)[O-])c(NCc3ccco3)n2)c1,19.4% (active)
16,COc1ccc(N(CC(=O)NCCSCc2cccc(Cl)c2)S(C)(=O)=O)cc1,10.3%
17,CC(=O)N1c2ccc(S(=O)(=O)N3CCCC(C(=O)NCc4ccc(Cl)cc4)C3)cc2CC1C (stereo not drawn),10.9%
18,C=C1O[C@@](CO)(n2cnc3c(N)ncnc32)[C@H](O)[C@@H]1O,1.03%
19,CCOC(=O)c1cccc(NC(=O)C2CCN(c3ncnc4c3nc3n4CCCCC3)CC2)c1,-6.95%
20,COc1ccccc1-n1c(C)nc2cc(C(=O)NCc3ccc4c(c3)OCO4)ccc21,5.54%
21,C=CCN(CC=C)S(=O)(=O)c1ccc(C(=O)Nc2nc3c(s2)CCc2ccccc2-3)cc1,-6.15%
22,COc1ccc(CNS(=O)(=O)c2ccc(-c3cnc(C4CC4)o3)cc2)cc1,-0.963%
23,Cc1cs/c(=N\N=C\c2ccc(O)cc2)n1Cc1ccco1,21.5% (active)
24,Cc1ccc(NC(=O)c2ccc(Oc3ncccn3)cc2)cc1,32.1% (active)

row,SMILES,max response
1,CCCNC(=O)N1CCC(c2ccc3c(c2)OCO3)CC1,-1.8%
2,CC(=O)Nc1ccc(Nc2c3ccccc3nc3ccccc23)cc1,-9.79%
3,O=C(NC(Cc1ccc(O)cc1)C(=O)O)/C(=C/c1ccccc1)NC(=O)c1ccccc1 (stereo not drawn),18.4%
4,Cc1ccc2[nH]c3c(=O)n(CC(=O)NCCc4ccc(Cl)cc4)ncc3c2c1,4.22%
5,CCC/C(=N\O)c1c[nH]c2ccccc12,13.5%
6,O=C(Nc1ccn(Cc2ccccc2)n1)c1n[nH]c([N+](=O)[O-])c1Cl,47.7% (active)
7,O=c1[nH]c(CN2CCOCC2)nc2scc(-c3ccccc3)c12,9.91%
8,CCOc1cc(-c2cc(-c3ccc(NC(C)=O)cc3)nc(N)c2C#N)ccc1O,-3.59%
9,COc1ccc(-n2c(O)c(C(C)=Nc3ccc4c(c3)CCC4)c(=O)[nH]c2=O)cc1,-1.73%
10,COc1ccc(CCNC(=O)C(=O)Nc2ccc3nc4n(c(=O)c3c2)CCCCC4)cc1OC,-0.998%
11,Cc1ccc2nc(-c3ccncc3)cc(C(=O)Nc3ccncc3)c2c1,6.6%
12,CC(=O)Nc1cc2ccc(OC(C)=O)cc2oc1=O,-3.66%
13,CCCCCC(O)(CCN1CCCCC1)c1ccccc1 (stereo not drawn),-2.5%
14,Cc1ccc(CNC(=O)CN2CCN(Cc3ccc(Cl)cc3)C2=O)cc1,-4.69%
15,COc1ccc(NC(=O)CCN2CCCC2)c(OC)c1,-1.44%
16,C=C(C)C(=O)Nc1cccc(C2=NOC3(C2)C[C@H](C(N)=O)N(C(=O)C(c2ccccc2)c2ccccc2)C3)c1 (stereo partly drawn),-6.93%
17,O=C(CN1C(=O)COc2ccccc21)NCCN1CCc2ccccc2C1,4.27%
18,CC(=O)C1=C(O)C(=O)N(c2ccc(S(N)(=O)=O)cc2)C1c1ccccc1F (stereo not drawn),-0.999%
19,COC(=O)[C@@H]1CCCN1C(=O)c1cc(COc2cccc3cccnc23)on1,-3.11%
20,C=CCSc1nc(N)cc(=O)[nH]1,13.9%
21,O=C(Nc1nnc(CCc2ccccc2)s1)C1CCCO1 (stereo not drawn),14.8% (active)
22,CC(=O)c1c(C)[nH]c(C(=O)COC(=O)c2cccc(S(=O)(=O)N(C)c3ccccc3)c2)c1C,6.94%
23,CC(=O)N1c2ccccc2N(Cc2ccc([N+](=O)[O-])cc2)C(=O)C1(C)C,10.6%
24,Cc1c(NC(=O)c2c([N+](=O)[O-])cnn2C)c(=O)n(-c2ccccc2)n1C,-6.14%

row,SMILES,max response
1,Cc1ccnc(N2C(=O)c3ccc([N+](=O)[O-])cc3C2=O)c1,-0.576%
2,Cc1nn(Cc2ccc(Cl)c(Cl)c2)c(C)c1NC(=O)c1cc(C2CC2)on1,-1.12%
3,O=S(=O)(NC1CC1)c1ccc(Cl)cc1,-3.78%
4,COc1ccccc1CNC(=O)[C@@H]1CCCN1C(=O)[C@@H]1Cc2ccccc2CN1C(=O)OC(C)(C)C,8.54%
5,COc1ccc2c(c1OC)C(=O)N(c1ncn[nH]1)C2,2.6%
6,CC/C(=N\NC(=S)NC(C)C)c1ccc(OC(F)F)cc1,7.39%
7,O=C(Nc1ccccc1F)c1ccc2c(c1)OCO2,41.4% (active)
8,Cn1cccc1C(=O)Nc1nccs1,18.6% (active)
9,CCOC(=O)C1Sc2[nH]c(=O)sc2C(c2ccc(Cl)cc2)C1C(=O)OCC (stereo not drawn),-1.02%
10,NC(=O)CC(NC(=O)Cc1ccc(Br)cc1)c1ccc(NC2CC3CCC2C3)c([N+](=O)[O-])c1 (stereo not drawn),8.14%
11,CN1C(=O)c2ccc(C(=O)Nc3ccc(Br)cn3)cc2C1=O,1.67%
12,O=C(c1ccc(CS(=O)(=O)c2ccccc2)o1)N1CCN(c2ccccc2)CC1,-5.15%
13,CC(=O)Oc1cc2c(C(=O)NCCN3CCOCC3)c(C)oc2c2ccccc12,23.5% (active)
14,O=C(NC1CCCC1)C(NS(=O)(=O)c1ccc(Br)s1)c1ccccc1 (stereo not drawn),7.24%
15,C(=N\n1cnnc1)/c1cccnc1,0.339%
16,COc1ccc2nc(NC(=O)c3ccc(Br)s3)sc2c1,67.5% (active)
17,Cc1ccc(CN2C(=O)N/C(=C/c3cc(C)n(-c4ccccn4)c3C)C2=O)cc1,33.6% (active)
18,CC(C)Cc1cc(C(=O)Nc2cc(Br)ccc2O)no1,31.8% (active)
19,CC1CCN(C2=NC(=O)/C(=C/c3ccc(O)cc3)S2)CC1,31.9% (active)
20,CC1CCN(CCCNC(=O)CN2C(=O)CSc3ccc(S(=O)(=O)N4CCCCC4)cc32)CC1,-0.237%
21,Cc1ccc2c(c1)c1ncn(CCC3=CCCCC3)c(=O)c1n2C,-3.65%
